Test results from PubChem BioAssay (Tox21).
Active and inactive are the calls of the source. A call without a number means that no potency is given here. Calls come from the whole dose curve.

Each compound was assayed against Estrogen receptor (Homo sapiens) (UniProt P03372) (assay: qHTS assay to identify small molecule agonists of the estrogen receptor alpha (ER-alpha) signaling pathway in the presence of an antagonist (AID 1259383; note: top concentration of the series differs between compounds; nearly all actives have a fitted effect of over 15% in size)). Settings: VM7Luc4E2 cells, ERE-luciferase, +ICI-182,780, 22 h; series mostly up to 92.4 µM.
Estrogen receptor (Homo sapiens), sequence (P03372 whole entry, looked up): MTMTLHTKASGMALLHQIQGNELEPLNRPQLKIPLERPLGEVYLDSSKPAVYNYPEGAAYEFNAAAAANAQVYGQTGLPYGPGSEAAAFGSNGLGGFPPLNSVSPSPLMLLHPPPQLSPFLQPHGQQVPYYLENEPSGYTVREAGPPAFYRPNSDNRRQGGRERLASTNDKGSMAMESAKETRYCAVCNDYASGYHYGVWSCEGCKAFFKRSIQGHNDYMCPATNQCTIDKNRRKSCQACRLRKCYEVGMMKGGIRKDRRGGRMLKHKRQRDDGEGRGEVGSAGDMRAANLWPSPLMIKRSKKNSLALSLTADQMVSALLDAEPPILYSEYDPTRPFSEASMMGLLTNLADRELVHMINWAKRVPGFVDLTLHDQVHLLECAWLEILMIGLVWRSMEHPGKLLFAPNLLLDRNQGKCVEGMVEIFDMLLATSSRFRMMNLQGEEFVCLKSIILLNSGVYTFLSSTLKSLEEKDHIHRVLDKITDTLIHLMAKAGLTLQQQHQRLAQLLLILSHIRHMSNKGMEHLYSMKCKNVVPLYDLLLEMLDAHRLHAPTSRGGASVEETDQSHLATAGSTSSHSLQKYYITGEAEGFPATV
Source text: National Center for Advancing Translational Sciences [NCATS] NIH Chemical Genomics Center [NCGC] U.S. Environmental Protection Agency [EPA] National Institutes of Environmental Health Sciences [NIEHS] National Toxicology Program [NTP] Assay overview: Estrogen receptor (ER), a member of nuclear hormone receptor plays an important role in development, metabolic homeostasis and reproduction. Two subtypes of ER, ER-alpha and ER-beta, have similar expression patterns with some uniqueness in both types. Endocrine disrupting chemicals (EDCs) and their interactions with steroid hormone receptors like ER causes disruption of normal endocrine function. Therefore, it is important to understand the effect of environmental chemicals in ER signaling pathway. For identifying ER agonists, VM7Luc4E2 cell line has been used in the current assay. VM7Luc4E2 cell line (provided by Denison MS, University of California) endogenously expresses full-length ER-alpha and is stably transfected with a plasmid containing four estrogen responsive elements (ERE) upstream of a luciferase reporter gene. This current screening for measuring luciferase reporter gene activity using VM7Luc4E2 cells against Tox21 10K library collection is a confirmation study on agonist mode screening in presence of ER-antagonist (ICI-182,780) at 10.0nM final concentration.
Assay Protocol Summary: VM7Luc4E2 cells were cultured in phenol red free assay medium containing 10% charcoal stripped FBS for 5 days prior to the assay. The cells were dispensed at 4,000 cells in 4uL of assay medium per well into white wall/solid-bottom 1536-well plates (Corning Life Sciences, Corning, NY) using a Multidrop Combi (Thermo Fisher Scientific Inc., Waltham, MA) dispenser. After the assay plates were incubated at 37C and 5% CO2 for 24hr, 1uL of 10.0nM (final concentration) ICI-182,780 or assay buffer was added using two separate tips of Flying Reagent Dispenser (FRD, Aurora Discovery, San Diego, CA). Then 23nL of compounds dissolved in DMSO at 15 concentrations and positive controls or DMSO only was transferred to the assay plates by a Pintool station (Wako, San Diego, CA). The assay plates were incubated at 37C and 5% CO2 for 22hr. For luciferase read, 4uL/well ONE-Glo reagent (Promega Corporation, Madison, WI) was added to each well using FRD and after 30min incubation at room temperature, luminescence signal was measured on ViewLux plate reader (PerkinElmer, Shelton, CT).
`CCCCCCCC/C=C/CCCOC(C)=O` was tested, and the Potency was “inactive”.
In the case of `CCCC(C)CCC(C)=O` (stereo not given), the Potency is reported as “inactive”.
`CC(C(O)c1ccccc1)N(C)CCOC(c1ccccc1)c1ccccc1` (stereo not given) was tested, and the Potency was “inactive”.
In the case of `O=C1OC(=O)c2ccc3c4c(ccc1c24)C(=O)OC3=O`, the Potency is reported as “inactive”.
`O=C1OC(=O)c2cccc3cccc1c23` was tested, and the Potency was “inactive”.
With `CCCCCCCCCCOCC(O)CN` (stereo not given) the Potency was “inactive”.
For `CCOCN(C(=O)CS(=O)(=O)O)c1c(C)cccc1CC`, the Potency was “inactive”.
For `Cc1cc(C)c(C=O)c(C)c1`, the Potency was “inactive”.
For `CC(=O)Oc1ccc(C2(c3ccc(OC(C)=O)cc3)Oc3ccccc3NC2=O)cc1`, the Potency was “inactive”.
With `NC(=O)C(=O)N/N=C/c1ccc([N+](=O)[O-])o1` the Potency was “inactive”.
In the case of `c1ccc(Nc2cccc3ccccc23)cc1`, the Potency is reported as “inactive”.
In the case of `CCCCNc1c(C(=O)OCC)c(C)nc2c1cnn2CC`, the Potency is reported as “inactive”.
`CO[C@H]1C=CO[C@@]2(C)Oc3c(C)c(O)c4c(O)c(cc(O)c4c3C2=O)NC(=O)/C(C)=C\C=C/[C@H](C)[C@H](O)[C@@H](C)[C@@H](O)[C@@H](C)[C@H](OC(C)=O)[C@@H]1C` was tested, and the Potency was “inactive”.
For `O[C@@H](c1cc(C(F)(F)F)nc2c(C(F)(F)F)cccc12)[C@H]1CCCCN1`, the Potency was “inactive”.
For `O=C(c1ccccc1)c1cc(Cl)ccc1O`, the Potency was “inactive”.
With `CCN=c1cc2oc3cc(NCC)c(C)cc3c(-c3ccccc3C(=O)OCC)c-2cc1C` the Potency was “inactive”.
`CCC(C)c1ccccc1` (stereo not given) was tested, and the Potency was “inactive”.
In the case of `CCCCCCCC/C=C\CCCCCCCC(=O)N(C)CC(=O)O`, the Potency is reported as “inactive”.
With `NCCCCCCNCCCCCCN` the Potency was “inactive”.
For `C=CC(=O)OCCN(CC)CC`, the Potency was “inactive”.
In the case of `CN(C)CCN1CCOCC1`, the Potency is reported as “inactive”.
With `O=c1cccc[nH]1` the Potency was “inactive”.
`CC1CCCCC1` was tested, and the Potency was “inactive”.
`CCCCCCCC/C=C\CCCCCCCC(=O)OCCOC(=O)CCCCCCC/C=C\CCCCCCCC` was tested, and the Potency was “inactive”.
For `Cc1ccc2ccc3cccc4ccc1c2c34`, the Potency was “inactive”.
In the case of `CC1=CCC(=O)O1`, the Potency is reported as “inactive”.
In the case of `C=CC(C)(CCC=C(C)C)OC(=O)/C=C/c1ccccc1` (stereo not given), the Potency is reported as “inactive”.
In the case of `CC(=O)Oc1ccc(C2(c3ccc(OC(C)=O)cc3)C(=O)Nc3ccccc32)cc1`, the Potency is reported as “inactive”.
In the case of `CCCOc1sc(C(=O)N2CCC(c3cc(CN)ccc3F)CC2)c(C)c1Br`, the Potency is reported as “inactive”.
`O=C(O)c1cccc(Cl)n1` was tested, and the Potency was “inactive”.
`CCOC(=O)C1=C(C)NC(C)=C(C(=O)OCC)C1c1ccccc1/C=C/C(=O)OC(C)(C)C` was tested, and the Potency was “inactive”.
In the case of `CSc1ccc2c(c1)N(CCC1CCCCN1C)c1ccccc1S2` (stereo not given), the Potency is reported as “inactive”.
For `CC(C)=CCCC(C)CCOC(=O)C(C)C` (stereo not given), the Potency was “inactive”.
`C=CC/C=C/C/C=C/C/C=C/C` was tested, and the Potency was “inactive”.
In the case of `O=C1NC2CCCCN2C12CCN(CCCN1c3ccccc3CCc3ccc(Cl)cc31)CC2` (stereo not given), the Potency is reported as “inactive”.
With `CC(NCCC(c1ccccc1)c1ccccc1)c1ccccc1` (stereo not given) the Potency was “inactive”.
With `CN(C)CCOC(c1ccccc1)c1ccccc1` (tested in a mixture with another compound) the Potency was “inactive”.
For `CCOB(OCC)OCC`, the Potency was “inactive”.
`CCCCCCCC(=O)OCC` was tested, and the Potency was “inactive”.
`C=C1C(C)(C)[C@@]2(Cl)C(Cl)[C@]1(Cl)C(Cl)(Cl)C2(Cl)Cl` (stereo not given in full) was tested, and the Potency was “inactive”.
